An excerpt weighted towards active compounds, which were near 21% of everything screened.
FBPA Giardia inh: Giardia lamblia aldolase inhibition; A8B2U2; purified Giardia FBPA; Potency, µM (series often up to 59.6 µM), hits mostly inhibitors; actives 0.71% (n = 290,000); AID 2451; further: nearly all actives have a fitted effect of over 55% in size
Target sequence (A8B2U2 whole entry, looked up): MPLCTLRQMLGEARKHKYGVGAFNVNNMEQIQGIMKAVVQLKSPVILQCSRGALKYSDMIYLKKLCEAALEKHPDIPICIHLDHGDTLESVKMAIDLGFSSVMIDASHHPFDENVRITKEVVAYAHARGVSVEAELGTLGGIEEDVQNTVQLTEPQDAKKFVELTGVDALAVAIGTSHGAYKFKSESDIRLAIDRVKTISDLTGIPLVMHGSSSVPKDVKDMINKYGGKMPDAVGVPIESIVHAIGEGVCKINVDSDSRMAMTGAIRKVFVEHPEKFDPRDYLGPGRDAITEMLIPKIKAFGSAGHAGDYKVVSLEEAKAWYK
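Giardia FBPA (40 nM reagent) was preincubated 10 min at RT with compound (up to 57.5 uM final), then substrate plus GAPDH/TPI/NAD/arsenate coupling system with diaphorase/resazurin was added; resorufin fluorescence (525/598 nm) was read after 20 min.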
Pf growth 96h: P. falciparum growth inhibition at 96 hours. Potency, µM (doses to about 28.7 µM), hits mostly inhibitors. P. falciparum luciferase reporter growth, 96 h. actives 6.9% (n = 320,000)
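Erythrocytes infected with luciferase-expressing P. falciparum were dispensed at 2% hematocrit and 0.05% parasitemia (final), then incubated with compounds 96 hours at 37 C in 5% CO2. Luminescence after detection reagent addition reported growth.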
NS1 inh: inhibitors of influenza NS1 protein function. actives 0.4% (n = 270,000). AID 2326. Potency, µM (top dose mostly 46.1 µM); calls by dose curve; further: actives are rising curves; nearly all actives have a fitted effect of over 50% in size
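S. cerevisiae expressing influenza A NS1, grown in glucose, washed, then diluted 1:100 into pH 6.0 -URA galactose medium with 23 nl compound. Growth recovery read as OD600; NS1-free strain serves as control.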
Shiga toxin inh: blocks Shiga toxin action in Vero cells; Vero cells, Shiga toxin protein synthesis inhibition reporter; inhibition, % at 38.7 µM; actives 9.2% (n = 290,000); AID 2315; in the data active means inhibition mostly above about 28%, no sharp cut-off; inactive means mostly below about 43%
Pf growth 48h: P. falciparum growth inhibition at 48 hours (one generation); P. falciparum luciferase growth in erythrocytes, 48 h; actives 5.9% (n = 310,000); Potency, µM (titrated, usually from 28.7 µM), actives largely listed as inhibitors
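Parasite viability was followed by luminescence of a genomically integrated firefly luciferase. Cultures held 0.1% parasitemia at 2% hematocrit (final), incubated under 5% CO2 at 37 C.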
CHX counter: counter-screen for Shiga toxin inhibitors: cycloheximide protein synthesis inhibition; max response, %; actives 12% (n = 300,000); cell reporter, cycloheximide protein synthesis inhibition counterscreen; in the data active means max response mostly above about 13%, no sharp cut-off; inactive means mostly below about 14%; further: read at 38.3 µM for the half of the compounds with a filed dose
Large screens that a line does not name were inactive. Unless noted, the call rests on the fitted dose curve; in most records, active means well fitted curve in the direction sought with a large enough effect; inconclusive means small, poorly fitted or top-dose-only effect, or another doubt; inactive means no such curve, though single readings can be large; an effect the other way counts as inactive or inconclusive.

COc1ccc(C)cc1NC(=O)CSCc1cc(=O)n2c(C)csc2n1	none (no result: FBPA Giardia inh, NS1 inh, Shiga toxin inh, CHX counter)
CC1CCN(S(=O)(=O)c2ccc(NC(=O)CCNC(=O)c3ccc(Cl)cc3)cc2)CC1	none (no result: FBPA Giardia inh, NS1 inh, Shiga toxin inh, CHX counter)
COc1cccc(NC(=S)N(CCc2ccc(OC)c(OC)c2)Cc2ccccn2)c1	Pf growth 96h inconclusive, Pf growth 48h inconclusive
CCN(CC)CCN(Cc1cc2cc3c(cc2[nH]c1=O)OCCO3)C(=S)NCC(C)C	Pf growth 96h inconclusive, Pf growth 48h inconclusive
CCN(CC)CCN(Cc1cc2ccc(C)cc2[nH]c1=O)C(=O)NC1CCCCC1	Pf growth 48h inconclusive
CCOC(=O)c1c(NC(=O)CCNCc2ccco2)sc2c1CCC2	FBPA Giardia inh inconclusive
Cc1cc(OCC(=O)N2CCCN(C)CC2)ccc1Cl	CHX counter 15.6 (no result: FBPA Giardia inh)
Cc1cc2c(cc1C)NC(CC(=O)NCc1ccccc1)C(=O)N2 (stereo not given)	Shiga toxin inh 61, Pf growth 48h inconclusive, CHX counter 26
O=C(N=C1N=C2C=CC(Br)=CN2Cc2ccccc21)c1ccc([N+](=O)[O-])cc1[N+](=O)[O-]	Shiga toxin inh 61, Pf growth 48h inconclusive, CHX counter 40
CCCc1nn2c(=O)c(C(c3cccc(Cl)c3)c3c(O)nc4sc(CCC)nn4c3=O)c(O)nc2s1	none
Cc1nc(Nc2ccccc2F)c2oc3ccccc3c2n1	Shiga toxin inh 69, CHX counter 32
CC(=O)Nc1ccc(OCc2cccc([N+](=O)[O-])c2)cc1	Shiga toxin inh 81.8, CHX counter 28.9
COc1ccccc1CNCC(O)Cn1c2ccccc2c2ccccc21 (stereo not given)	Pf growth 96h 2.1µM, Pf growth 48h 1.5µM
Fc1cnc(N2CCOCC2)nc1N1CCc2ccccc21	Shiga toxin inh active, Pf growth 48h inconclusive (no result: Pf growth 96h)
C#CC[N+](C)(C)CCCCCCCCC	Pf growth 96h inconclusive, Pf growth 48h 3.7µM
O=C(CN1CCN(c2ccccn2)CC1)Nc1cc(F)ccc1F	none
CCc1ccc(C(=O)COC(=O)c2cnccn2)cc1	none (no result: Pf growth 96h)
O=C(O)[C@H](Cc1ccccc1)N1C(=O)c2c(Cl)c(Cl)c(Cl)c(Cl)c2C1=O	FBPA Giardia inh inconclusive
Cc1ccc(S(=O)(=O)N(C)CC(=O)NCc2ccncc2)cc1	none (no result: Pf growth 96h)
C/C(=N\NC(=O)c1ccc(Cl)cc1)c1cccnc1	CHX counter 29.1
COc1cc2c(cc1OC)C1O[C@](c3ccsc3)(C2)OC2=C1C(=O)OC1(CCCCC1)C2	Pf growth 96h 1.3µM, Pf growth 48h inconclusive
NC(=O)c1ccc(CSc2nc3ccccc3s2)cc1	Shiga toxin inh 94, CHX counter 48 (no result: FBPA Giardia inh)
CCOC(=O)c1c(NC(=O)CSc2nc3ccccc3c(=O)n2-c2ccc(F)cc2)sc(C(C)=O)c1C	Pf growth 96h 3.3µM, Pf growth 48h 4.1µM
COc1cc(NC(=S)NCc2ccco2)cc(OC)c1OC	Pf growth 96h 5.22µM
COc1cccc(NC(=O)C2C3C=CC4(O3)C2C(=O)N(CCCN2CCCC(C)C2)C4C(=O)NC2CCCCC2C)c1 (stereo not given)	Pf growth 96h 10µM
CCOC(=O)C1(Cc2ccccc2C)CCCN(C(=O)c2cc(C3CC3)[nH]n2)C1 (stereo not given)	Pf growth 48h inconclusive
CCCCN(CC)CCCNC(=O)c1cn(C)c2ccc(S(=O)(=O)N(C)C3CCCCC3)cc2c1=O	Pf growth 96h 15µM, Pf growth 48h inconclusive
C/C(=N/Oc1nc(C)cc(C)n1)c1ccc(F)cc1	CHX counter 21
c1ccc(-c2onc(-c3ccco3)c2-c2ccc3[nH]ccc3c2)cc1	Pf growth 96h inconclusive, Shiga toxin inh 42.1, CHX counter 34.5
c1ccc2c(c1)oc1c(NCCCn3ccnc3)ncnc12	Pf growth 96h inconclusive, NS1 inh inconclusive
O=[N+]([O-])c1cccc2nc(-c3ccccc3)c(-c3ccccc3)nc12	none
CCC(C(=O)N1CCOCC1)n1c2ccccc2c2nc(=O)cc(C)n21 (stereo not given)	none (no result: FBPA Giardia inh)
Cc1cc(NC(=O)CCC(=O)N(c2ccccc2)C(C(=O)NC2CCCC2)c2ccccc2C)no1 (stereo not given)	Pf growth 96h inconclusive, Pf growth 48h 13µM
NC(=O)c1ccc(NC(=O)COC(=O)C2(c3cccc(F)c3)CCCC2)cc1	none (no result: NS1 inh)
O=C(COc1ccccc1)Nc1ncn[nH]1	Shiga toxin inh 45.7, CHX counter 21.4
Cc1nn(Cc2ccccc2)c2ncccc12	Pf growth 96h inconclusive, Pf growth 48h inconclusive
Cc1cccc(C2C3=C(Nc4[nH]n(-c5ccccc5)c(=O)c42)c2ccccc2C3=O)c1 (stereo not given)	Pf growth 96h inconclusive, NS1 inh inconclusive, Pf growth 48h inconclusive
c1cncc(-c2nccc(-n3ccnc3)n2)c1	none (no result: Pf growth 96h, NS1 inh, Shiga toxin inh, Pf growth 48h, CHX counter)
O=C(CN1CCC(NC(=O)Cc2ccccc2)CC1)Nc1cccc2ccccc12	Pf growth 96h 8.3µM, Pf growth 48h inconclusive
CCOC(=O)c1c(C)nc2sc(C(=O)Nc3ccccc3)c(N)c2c1-c1ccc(OC)cc1	Pf growth 48h inconclusive
CSC1=NCCN1C(=O)c1cccs1	Pf growth 96h 13.1µM (no result: Pf growth 48h)
COC(c1ccccc1)c1nnc(CCC(=O)N2CCN(Cc3cccs3)CC2)o1 (stereo not given)	Pf growth 48h inconclusive
Cc1cccc(NC(=O)CN(C)C(=O)/C=C/c2ccccc2)c1C	none (no result: FBPA Giardia inh, NS1 inh, Shiga toxin inh, CHX counter)
Cc1ccoc1C(=O)Nc1cccc2ccccc12	CHX counter 30.8
Cc1ccc(C2Oc3ccccc3C3=C2C(c2cccs2)n2ncnc2N3)cc1 (stereo not given)	Pf growth 96h inconclusive, Pf growth 48h 12µM
CCC(C)NC(=O)CSc1ccc(Cl)cc1 (stereo not given)	Pf growth 96h 3.3µM, Shiga toxin inh active, CHX counter 18
O=C(NCCc1ccccc1)C(=Cc1ccc(C(=O)O)cc1)C(=O)NCCc1ccccc1	Pf growth 96h inconclusive
O=C(NC1CC1)c1cc2ccccc2o1	Shiga toxin inh 43, CHX counter 15
CN(C)S(=O)(=O)N1CCN(c2ccnc3cc(Cl)ccc23)CC1	none
CC1CCCCN1CCNC(=O)C1CCN(S(=O)(=O)c2cccc3cccnc23)CC1 (stereo not given)	Pf growth 96h 4.7µM, Pf growth 48h inconclusive
COc1cccc(-c2csc(N3CCN(C(=O)C4CCCCC4)CC3)n2)c1	none
O=C(O)c1ccc(Nc2ncnc3c2cnn3Cc2ccccc2)cc1	none (no result: NS1 inh)
O=C(Nc1ccc(NC(=O)C2CC2)nc1)c1ccco1	Shiga toxin inh 59.7, CHX counter 24.0 (no result: Pf growth 96h)
COCCNC(=O)C1(C)C=CCN1C(C)=O (stereo not given)	none (no result: Pf growth 96h, NS1 inh, Shiga toxin inh, Pf growth 48h, CHX counter)
CSc1cccc(CN2CCN(Cc3ccc(F)c(F)c3)C(CCO)C2)c1 (stereo not given)	Pf growth 96h inconclusive, Pf growth 48h inconclusive
CCOC(=O)N1CCN(C(=O)CSc2nnc(-c3ccc(C)c(C)c3)o2)CC1	Pf growth 96h 9.28µM (no result: Pf growth 48h)
CC(C)N(C)C(=O)c1ccc(OC2CCN(CCc3ccccc3)CC2)cc1	Pf growth 96h inconclusive
CC1CCc2nn(CC(=O)NCc3ccc4c(c3)OCO4)cc2C1 (stereo not given)	none
c1ccc(CCn2c(C3CC3)nc3ccccc32)cc1	Pf growth 96h 3.29µM (no result: Pf growth 48h)
